Source: the supplement of paper PMC10681739

biological target: T1, ETS1 (UniProt P14921); assay: TF binding intensity (PBM fluorescence), negative control probe (arbitrary fluorescence units); higher = stronger binding
T1 sequence: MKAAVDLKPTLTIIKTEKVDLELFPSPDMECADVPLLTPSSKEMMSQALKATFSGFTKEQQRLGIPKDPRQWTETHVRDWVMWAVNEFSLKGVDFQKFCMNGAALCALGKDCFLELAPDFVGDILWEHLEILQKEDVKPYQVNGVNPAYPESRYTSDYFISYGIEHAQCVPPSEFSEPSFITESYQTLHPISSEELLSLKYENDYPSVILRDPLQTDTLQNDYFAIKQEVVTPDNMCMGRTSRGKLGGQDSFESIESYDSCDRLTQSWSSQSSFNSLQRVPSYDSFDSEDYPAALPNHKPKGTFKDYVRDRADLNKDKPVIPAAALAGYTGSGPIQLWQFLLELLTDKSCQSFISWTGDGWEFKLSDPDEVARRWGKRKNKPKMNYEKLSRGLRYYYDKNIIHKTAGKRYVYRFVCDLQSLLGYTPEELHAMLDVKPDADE
Procedure: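 gcPBM negative-control 36-bp genomic probes lacking TF binding sites. Each was incubated with recombinant human ETS1 or RUNX1 alone and detected by antibody fluorescence. Values are medians over replicate spots (4 spots for the ETS1-RUNX1 arrays, 3 for the ETS1-ETS1 array). The probes sit in constant array flanks that are not printed.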

Sequence | TF binding intensity
CCTGTTTGAAAGAGAAAGAGGGCAGAGTGTGACATG (protein concentration 10 nM) | 160
CAGGCAGCATCTGGGGGTGTGTGGGTTTGGCAAGCT (protein concentration 10 nM) | 134
GACATTTCGAGTAAGTGCGGTATACCAGTTAAAAAT (protein concentration 1 nM) | 479
CAGGCTGTGGTTTCCATCATGAACACGTGATCCAGC (protein concentration 10 nM) | 127
GTGTGTGAGCGTGTACCCACAATGTGTAACTTAATT (protein concentration 1 nM) | 484
TCCAGAATTGCAAGGTCTGGGGAGCTGGGTGCCACA (protein concentration 10 nM) | 107
TCACTCTCTGGACAGGGCCCTCTGAGCAAGCAACCA (protein concentration 10 nM) | 109
TAAGATCCACTGGCTTGAAATTCTTGCTGCCAGCAC (protein concentration 10 nM) | 130
AACTTGAAGTCACCACATGAAAGGTTCCAATGCAGC (protein concentration 10 nM) | 121
GAAATCCAGGAGAAAAATGCAGGACAGTCAGAGTAA (protein concentration 10 nM) | 106
TACTGGGGAGTGAAAAGGACACATCTATCCTTATAT (protein concentration 10 nM) | 103
GGCCCTGGGCCTGACCCATGAAATCATTTTTCCCTT (protein concentration 10 nM) | 94.3
AATGAATCTGCATGAATAAAAGGGTCAACACAGCAG (protein concentration 10 nM) | 147
TAGTTAAGACCTCTTAAGTCATAATAATATTGCCTA (protein concentration 10 nM) | 102
TGACCATTTGAGGTTTGTGGTTATGCATATAAAATG (protein concentration 1 nM) | 577
CATGAAGAATATAGCATTGTTTTGTATATGTTTTAA (protein concentration 10 nM) | 131
AGAGGCATGAAAACAAATGAGACTAGGATGAGTTGG (protein concentration 10 nM) | 131
GAAGTTTCAAGATGTAGTAGTTAAAGTATTAACTTA (protein concentration 10 nM) | 113
GTCCCGGCTCGACTCAGTCCTCCAGCCGCCCGGGGA (protein concentration 10 nM) | 120
CTTGACAGAGGTATGTGCTAGGATTGAATATGTGGG (protein concentration 10 nM) | 131

Sequence | TF binding intensity
ATACATACCTTTCACCCTCCATTGTGTGAGGCCCAG (protein concentration 10 nM) | 114
CCATCGATGAAAAGGCTGCTATCTCTCGCTGATGGG (protein concentration 10 nM) | 139
ATGGCATACTAAGTAGCCACAACATGCAAGATGGAC (protein concentration 1 nM) | 440
TTAACCTCTAGAAAAAGTAAATATTCAGCAATAGGA (protein concentration 10 nM) | 103
GAAATATGACAAAAAACCCCTATCCTATGATAAGTC (protein concentration 10 nM) | 146
CCTGAGGCCTGCCCCAGTCACCTGTATTTACCCTGC (protein concentration 10 nM) | 122
AGACAGAAAAAGCCACAGCCGAGCGCCCAGCTGTGG (protein concentration 10 nM) | 95.8
AACGTCTACATTTGCTATTGTAAAACTTTTCAAGGC (protein concentration 10 nM) | 125
TTGTTACACTCCACGCTTTAGCTATTTGTTGCTACT (protein concentration 10 nM) | 120
AAATAAATTCTTGTCTGGGGCCGACATCTGTGTGGA (protein concentration 10 nM) | 119
ATAAAGTACATTAATTCATTCATCCAGCAAGAGTGT (protein concentration 10 nM) | 122
CCCTGAGGTCTATCTTGCTGCAAATTGAATGCCTGC (protein concentration 10 nM) | 120
GAACTAACGAGGTCACTGAGAAATTACAAAGTGTGA (protein concentration 10 nM) | 107
AGGTGCACGATGGGTGGGGAGCTGCTCAGGGCACTG (protein concentration 10 nM) | 112
TAGGGAATGGTGAGCTGTGGTTTGTGGCTTCATGGA (protein concentration 1 nM) | 443
CATATAACTGGTAGAACATCAGGTGTGGGTGGATCA (protein concentration 10 nM) | 111
GTTTATTGCCCACAACATGTCAGGCACAGTGGGAAG (protein concentration 10 nM) | 132
CTCTGCCCAGTTGGTTGTGGCTCTTCATTACTGTGG (protein concentration 1 nM) | 512
ACCTGTGAATAGACTGACCAAATGCAAGCTGGACCA (protein concentration 10 nM) | 111
GCGTTCGAGGGACACTGGACATCTGGTGGCCCTCCA (protein concentration 10 nM) | 93.7
